Five targets from the supplement of paper PMC10849652 can be followed below.

Of roughly 8,800 targets only a part is listed; those with a hit were picked by preference. About 0.5% of all pairs of compound and target were hits. Values without a mark were called inactive.

Assay in all cases: log2 fold change, soluble protein after heating vs DMSO (PISA); higher = thermal stabilisation; K562 lysate, 10 uM; active = over 0.2 and 3.5 SD of the protein, either way, in both replicates (recomputed)
Compound in assay [1]: NCC(=O)Nc1ccc(-n2nc(C(F)(F)F)cc2-c2ccc3c(ccc4ccccc43)c2)cc1
The procedure, abridged:
(§1)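 Soluble protein was defined as the supernatant remaining after 21,000xg for 90 min, following pooling of heated aliquots and adjustment to 0.5% NP-40 at 4°C. Before that, crude K562 extract at 1 mg/mL protein in PBS pH 7.4 with 1 mM MgCl2 was treated with 10 μM compound for 30 min and heated for 3 min across 48°C-58°C. Quantification used TMTpro 16plex LC-MS/MS with channel sums equalised, and values are log-two fold changes in thermal stability relative to solvent controls from duplicates.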

Compound in another assay: O=C(CCCCCCC(=O)Nc1ccccc1)NO [vorinostat]
The gist of the method:
as §1

Compound in the next assay: O=C(O)c1ccc2c(c1)nc(Nc1cccc(Cl)c1)c1ccncc12 [silmitasertib]
The procedure, abridged: as §1

Compound in assay [2]: O=C1NC(=O)C(c2cnc3ccccn23)=C1c1cn2c3c(cc(F)cc13)CN(C(=O)N1CCCCC1)CC2
The procedure, abridged:
as §1

Compound in a further assay: c1cn2cc(-c3ccc4cn[nH]c4c3)nc(Nc3ccc(N4CCOCC4)cc3)c2n1 [entospletinib]
The gist of the method: as §1

UniProt Q96KF7, sequence (Q96KF7 whole entry, looked up): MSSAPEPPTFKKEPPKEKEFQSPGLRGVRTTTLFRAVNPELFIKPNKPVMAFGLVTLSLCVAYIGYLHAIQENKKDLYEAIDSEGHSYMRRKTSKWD
UniProt P50225, sequence (P50225 whole entry, looked up): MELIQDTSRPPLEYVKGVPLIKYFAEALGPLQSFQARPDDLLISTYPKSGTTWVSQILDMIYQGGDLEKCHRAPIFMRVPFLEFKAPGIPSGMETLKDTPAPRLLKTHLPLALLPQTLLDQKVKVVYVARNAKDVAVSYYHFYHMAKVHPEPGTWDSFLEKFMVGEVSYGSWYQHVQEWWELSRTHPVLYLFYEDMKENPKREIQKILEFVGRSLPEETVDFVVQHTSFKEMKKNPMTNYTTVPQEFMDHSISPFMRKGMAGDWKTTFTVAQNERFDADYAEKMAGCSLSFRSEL
UniProt Q13487, sequence (Q13487 whole entry, looked up): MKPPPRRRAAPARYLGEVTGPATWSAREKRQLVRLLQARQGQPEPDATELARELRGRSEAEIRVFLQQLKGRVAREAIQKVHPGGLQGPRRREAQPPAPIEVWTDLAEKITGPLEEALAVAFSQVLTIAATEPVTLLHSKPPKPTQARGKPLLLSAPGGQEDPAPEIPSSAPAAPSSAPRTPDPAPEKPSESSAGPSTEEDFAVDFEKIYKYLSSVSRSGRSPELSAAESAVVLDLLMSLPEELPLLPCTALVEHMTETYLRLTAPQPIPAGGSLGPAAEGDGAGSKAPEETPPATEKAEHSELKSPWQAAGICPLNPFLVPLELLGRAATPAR
UniProt Q8WVK7, sequence (Q8WVK7 whole entry, looked up): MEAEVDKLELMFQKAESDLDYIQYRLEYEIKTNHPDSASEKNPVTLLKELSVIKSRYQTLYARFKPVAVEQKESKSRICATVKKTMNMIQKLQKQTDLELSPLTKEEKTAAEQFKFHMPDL

SULT1A1 (UniProt P50225): the log2 fold change was 0.077 in assay [1]; -0.273 (active) in the assay with vorinostat; 0.036 in the assay with silmitasertib; -0.021 in assay [2]; 0.071 with entospletinib.

As for SMIM8 (UniProt Q96KF7), the log2 fold change is -0.007 in assay [1]; 0.092 with vorinostat; -0.022 in the assay with silmitasertib; -0.029 in assay [2]; -0.046 with entospletinib.

Consider SKA2 (UniProt Q8WVK7), for which the log2 fold change is 0.086 in assay [1]; -0.364 (active) with vorinostat; -0.035 with silmitasertib; 0.067 in assay [2]; -0.028 in the assay with entospletinib.

Turning to SSB (UniProt E7ERC4), the log2 fold change was -0.063 in assay [1]; 0.012 with vorinostat; 0.105 in the assay with silmitasertib; -0.11 in assay [2]; -0.092 in the assay with entospletinib.

SNAPC2 (UniProt Q13487): the log2 fold change in the assay with vorinostat was -0.631 (active); with silmitasertib it was -0.122; in assay [2], -0.086.
